# Measured values: the supplement of paper PMC3898565
# “And” between values parts separate entries of the source, which are not always exact repeats. Identical values can stand only once. Counter-ions that a name gives are not always drawn. ± gives the uncertainty stated by the source.
# Tested on: U87
# Test: cell viability relative to vehicle control; higher = less growth inhibition (less active)
# Details: 10 µM; 72 h
# 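Note: viable cell number estimated from Alamar Blue fluorescence read at 560/90, part of a single-dose primary screen of an FDA-approved drug library.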
row,SMILES,cell viability
1,CN1CCCCC1CCN1c2ccccc2Sc2ccc([S+](C)[O-])cc21 (stereo not given) [Mesoridazine],105 ± 2.8%
2,CCOC(=O)c1ccc(OC(=O)CCCCCNC(=N)N)cc1 [Gabexate],98.6 ± 3.2%
3,CC(N/C(=N\C#N)Nc1ccncc1)C(C)(C)C (stereo not given) [Pinacidil monohydrate],105 ± 1.1%
4,CN(C)CCOC(C)(c1ccccc1)c1ccccn1 (stereo not given) [doxylamine succinate],96.6 ± 1.2%
5,COc1cc(C)nc(-n2nc(C)cc2OC)n1,104 ± 1.9%
6,CC[N+](C)(CC)CCOC(=O)C(O)(c1ccccc1)C1CCCCC1 (stereo not given),109 ± 1.3%
7,CC(=O)[C@]1(O)Cc2c(O)c3c(c(O)c2[C@@H](O[C@H]2C[C@H](N)[C@H](O)[C@H](C)O2)C1)C(=O)c1ccccc1C3=O [Idarubicin HCL],31.6 ± 2.3%
8,O=C1CC[C@@H](C(=O)N2CSC[C@H]2C(=O)O)N1,99.4 ± 1.6%
9,CC(=O)[C@H]1CC[C@H]2[C@@H]3CCC4=CC(=O)CC[C@]4(C)[C@H]3CC[C@]12C,107 ± 3%
10,CN(CCOc1ccc(CC2SC(=O)NC2=O)cc1)c1ccccn1 (stereo not given),100% and 110%
